# From PubChem
# KB-V1 cytotox: KB-V1 MDR subline cytotoxicity; KB-V1 MDR cells viability, CellTiter-Glo, 72 h; Potency, µM (top dose mostly 46.1 µM), usual class: cytotoxic; hit rate 3.4% among 400,000; AID 1347076; further: on the % scale 0 is the no-effect control and ±100 the full control effect; nearly all actives have a fitted effect of over 60% in size
#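 Drug-selected KB-V1 cells, grown in DMEM lacking phenol red with 10% FBS, receive compound titrations; after three days at 37 degrees C, surviving cell ATP is quantified by CellTiter-Glo luminescence and responses normalized and curve-fitted.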
# HT1080 IDH1KD tx: HT-1080 IDH1 knockdown cell toxicity (counter line); Potency, µM (series often up to 46.1 µM), for inactives: top-dose activity, negative = toxicity, actives largely listed as cytotoxic; hit rate 2% among 360,000; HT-1080 IDH1 knockdown viability, ATP luminescence, 48 h;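 further: 0% = DMSO wells and -100% = cell-free medium wells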
#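 Luminescent ATP read-out (CellTiter-Glo, 10 min at room temperature) after 48 h compound exposure at 37 °C gave viability of IDH1-knockdown HT-1080 cells. Activity was normalised to DMSO and cell-free wells, then fitted as concentration-response curves.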
# HT1080NT lethal: kills 2HG-producing HT-1080-NT fibrosarcoma cells | HT-1080-NT fibrosarcoma viability, CellTiter-Glo ATP luminescence, 48 h | Potency, µM (titrated, usually from 46.1 µM), for the others: at the highest dose activity, negative = less viability, actives largely listed as cytotoxic | hit rate 1.6% among 360,000 | AID 686970;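 further: NT is the 2HG producing partner of a matched IDH1 knockdown line; 0% = DMSO-treated cells and -100% = media-only wells without cells; nearly all actives have a fitted effect of over 55% in size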
#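 Compounds were tested in concentration-response format on HT-1080-NT cells for 48 hours at 37 degrees C. Cell viability came from CellTiter-Glo luminescence; curves were classified by r2, response magnitude and activity.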
# KB-3-1 tox: KB-3-1 parental cell cytotoxicity; hit rate 1.4% among 400,000; KB-3-1 viability, CellTiter-Glo ATP luminescence, 72 h; AID 1347075; Potency, µM (doses to about 46.1 µM), usual class: cytotoxic; further: on the % scale 0 is the no-effect control and ±100 the full control effect; nearly all actives have a fitted effect of over 60% in size
#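 Cytotoxicity in the drug-sensitive parental line KB-3-1 was scored as loss of CellTiter-Glo luminescence following 72 h incubation with compound. Values come from curve fitting of normalized concentration-response data.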
# MCF10A rerep: DNA re-replication induction in MCF 10a cells; MCF 10A DNA re-replication, Hoechst nuclear intensity, 48 h; Potency, µM (titrated, usually from 46.1 µM), for the others: at the highest dose activity, positive = re-replication, usual class: activators; hit rate 2.9% among 350,000; AID 624296; further: % of control where 0% means no effect; nearly all actives have a fitted effect of over 50% in size
# SW480 rereplic: induces DNA re-replication in SW480 colon adenocarcinoma cells. SW480 DNA re-replication, Hoechst DNA content imaging, 48 h. hit rate 1.8% among 340,000. Potency, µM (series often up to 46.1 µM), without a hit: at the top dose re-replication activation, hits mostly activators; further: % of control where 0% means no effect; nearly all actives have a fitted effect of over 55% in size
#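 250 cells/well; 23 nL cpd via pin tool; 48 hr, 37 C, 5% CO2; Hoechst 40 min; imager read of total nuclear intensity, ex 405/em 500-530 nm.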
# * hit, by the source's call; i = inactive; ? = inconclusive; . = not tested or not shown; [ ] = remark or other dose. An excerpt weighted towards active compounds, which were near 7.9% of everything screened. The call rests on the fitted dose curve; in most records, active means well fitted curve in the direction sought with a large enough effect; inconclusive means small, poorly fitted or top-dose-only effect, or another doubt; inactive means no such curve, though single readings can be large; an effect the other way counts as inactive or inconclusive. Potency means the concentration at half of the fitted maximal effect.
SMILES,KB-V1 cytotox,HT1080 IDH1KD tx,HT1080NT lethal,KB-3-1 tox,MCF10A rerep,SW480 rereplic
COc1ccc(C(=O)Nc2ccccc2-c2nnn(CC(=O)Nc3ccc4c(c3)OCCO4)n2)cc1,?,2%,-1%,i,16µM*,4%
O=C(c1ccc(N2CCCCCC2)c([N+](=O)[O-])c1)N1CCC2(CC1)OCCO2,?,0%,0%,i,23µM*,17%
CCC1(O)CCC2C3CCC4=CC(=O)CCC4C3CCC21CC (stereo unspecified),?,1%,3%,i,15%,-1%
C=CCn1c(O)c(C(C)=Nc2ccc(N(CC)CC)cc2)c(=O)[nH]c1=O,12µM*,?,?,5.8µM*,?,15µM*
O=[N+]([O-])c1cccnc1N1CCCNCC1,i,-8%,-1%,i,?,-6%
O=C(Cc1cc(=O)oc2cc(O)ccc12)NN=Cc1ccc(N(CCCl)CCCl)cc1,i,-29%,-29%,i,?,?
O=C(Nc1ccc2nc(-c3cccs3)c(-c3cccs3)nc2c1)NC1CC1,?,?,?,i,18µM*,?
O=P(c1ccccc1)(c1nc2ccccc2s1)N1CCOCC1 (stereo unspecified),?,-1%,8%,i,6%,-2%
CC(C)C12CN3CC(C(C)C)(CN(C1)C3c1ccccn1)C2=O (stereo unspecified),i,.,.,i,.,.
O=Cc1cn(Cc2c(F)cccc2Cl)c2ccccc12,16µM*,-12%,0%,?,?,-20%
CCCCn1c(N)c(C(=O)NCc2cccs2)c2nc3ccccc3nc21,13µM*,?,?,?,1.2µM*,3.3µM*
O=C(CSc1nc(-c2ccc(Cl)cc2)[nH]c(=O)n1)Nc1cccc(Cl)c1,i,-20%,-8%,i,?,-55%
C[C@]12CCC(=O)C=C1C=CC1C2CC[C@@]2(C)C1CC[C@@H]2O (stereo partly specified),3.7µM*,0%,0%,?,-27%,-15%
CCOc1ccccc1-n1c(O)c(C=Nc2ccc(N(CC)CC)cc2)c(=O)[nH]c1=O,?,?,?,16µM*,?,?
CCOc1ccc2nc(N3CCC(C(=O)N4CCC5(CC4)OCCO5)CC3)sc2c1,2.9µM*,-27%,-26%,?,13%,26%
Cc1cc(C(=O)Nc2ccc3c(c2)OCCO3)nn1C(C)(C)C,i,-4%,1%,i,9%,-1%
O=C(/C=C/c1ccccc1)c1c(O)n(CCc2ccccc2)c(=O)[nH]c1=O,6.5µM*,-22%,-11%,15µM*,8.2µM*,?
COC(=O)C1=C(c2ccc(OCc3ccccc3)cc2)C[C@@H]2CC[C@H]1N2C(=O)NCc1ccccc1C(F)(F)F,?,1%,-4%,i,.,.
NC(=O)c1ncn([C@@H]2O[C@H](CO)[C@@H](O)[C@H]2O)n1,i,.,.,i,2%,?
COCCOC(=O)c1c(N)n(Cc2ccccc2)c2nc3ccccc3nc12,i,-23%,-25%,i,2%,25%
OC12ONC(c3ccccn3)C1N1CCC2CC1 (stereo unspecified),i,-13%,1%,i,7.3µM*,16µM*
CCC1CN1P(=O)(Oc1ccc(Cl)cc1)N1CC1CC (stereo unspecified),i,-2%,0%,i,12%,2%
O=c1ccc2cc3ccoc3c(O)c2o1,i,0%,3%,i,-9%,-8%
CCc1ccc2nc(N3CCC(C(=O)N4CCC5(CC4)OCCO5)CC3)sc2c1,i,-25%,?,?,?,-55%[1.84 µM]
CCCCn1c(=O)c(C(=O)Nc2cccc(C)c2)c(O)c2ccccc21,?,10%,13%,?,4%,-6%
SMILES,KB-V1 cytotox,HT1080 IDH1KD tx,HT1080NT lethal,KB-3-1 tox,MCF10A rerep,SW480 rereplic
CCOc1cc(C2NCc3ccccc3-n3cccc32)ccc1O (stereo unspecified),i,-6%,-11%,i,4%,-2%
CCCCCn1c(=O)c(C(=O)Nc2ccccc2Cl)c(O)c2ccccc21,i,3%,1%,i,-5%,-1%
Fc1ccc(C(OCCN2CCCC2)c2ccc(Br)cc2)cc1 (stereo unspecified),?,16µM*,16µM*,i,?,7%
COc1ccc(Cn2c(O)c(/C=N/NC(=O)c3ccccc3O)c(=O)[nH]c2=O)cc1,i,?,?,?,4.6µM*,-3%
CCC1(c2ccc(C)cc2)C(=O)NC(=S)NC1=O,i,17%,12%,i,.,.
S=C=Nc1cccc(C2(N3CCCCC3)CCCCC2)c1,i,18µM*,23µM*,i,?,?
Brc1cc2c(cc1CN1CCN(c3ccccc3)CC1)OCCO2,i,-18%,-14%,?,12%,27%
CCCCCN1C(=O)c2ccccc2[C@@]2(C(=O)OCC)Cc3cc(OC)ccc3[C@@H]12,?,12µM*,15µM*,5.8µM*,.,.
C[C@]12CC[C@H]3[C@@H](CC=C4C[C@@H](O)CC[C@@]43C)[C@@H]1CC[C@@H]2O,.,.,.,.,2%,-3%
COc1ccc(OCC(=O)N2CCN(Cc3c[nH]c4ccccc34)CC2)cc1,16µM*,0%,0%,i,15%,-3%
CCC(C)NC(=O)CCC(=O)OC1O[C@H]2OC3(C)CC[C@H]4[C@H](C)CCC(C1C)C24OO3 (stereo partly specified),i,7.3µM*,7.3µM*,5.2µM*,?,18µM*
Cc1nc2ccc(Cl)cc2c(=O)n1-c1cccc(Cl)c1,i,0%,-1%,i,0%,-112%
CC(C)Oc1cccnc1N(C)C1CCN(Cc2ccccc2)CC1,?,-8%,-22%,i,-3%,-25%
COc1ccc(NC(=O)c2sc3nc4c(cc3c2N)N2CCC4CC2)cc1OC,i,.,.,i,.,.
